Compound activity (PubChem BioAssay)
Most compounds without a hit are left out; they make up all but 7.4% or so of the library.
ELG1 genotox – qHTS screen for small molecules that induce genotoxicity in human embryonic kidney (HEK293T) cells expressing luciferase-tagged ELG1. HEK293T ELG1-luciferase reporter, luminescence, 16 h. Potency, µM (titrated, usually from 46 µM), for the others: top-dose activity change, positive = activation, usual class: activators. hit rate 1.3% among 330,000; also: % of control where 0% means no effect; nearly all actives have a fitted effect of over 60% in size
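Genotoxic stress is detected as increased luminescence from luciferase-tagged ELG1 in HEK293T cells, measured with ONE-Glo after a 16 hr treatment at 37 °C.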
SMN2 splice enh – qHTS Assay for Enhancers of SMN2 Splice Variant Expression. HEK293 SMN2-luciferase splicing reporter, luminescence, 30-36 h. Potency, µM (top dose mostly 46.1 µM), for inactives: top-dose activity change, positive = activation, actives largely listed as activators. hit rate 2.8% among 210,000. AID 1458, 2008; also: % of control where 0% means no effect; nearly all actives have a fitted effect of over 55% in size
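HEK293 cells carry an SMN2 minigene-luciferase reporter in which exon 7 inclusion puts luciferase in frame. Cells were seeded at 2000 cells/well, attached for 10-12 hours, then exposed to compounds for 30-36 hours at 37C before ONE-Glo luminescence.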
FLuc counter – qHTS profiling assay for firefly luciferase inhibitor/activator using purifed enzyme and Km concentrations of substrates (counterscreen for miR-21 project) | Luciferin 4-monooxygenase (Photinus pyralis), P08659 | purified FLuc, Km substrates, luminescence inhibition | Potency, µM (highest dose often 57.5 µM), inactives show at the highest dose activity change, negative = inhibition, usual class: inhibitors | hit rate 6.9% among 360,000 | AID 588342, 2011;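 also: plate controls were vehicle for no effect and reference inhibitor for full effect; nearly all actives have a fitted effect of over 55% in size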
Target sequence (P08659 whole entry, looked up): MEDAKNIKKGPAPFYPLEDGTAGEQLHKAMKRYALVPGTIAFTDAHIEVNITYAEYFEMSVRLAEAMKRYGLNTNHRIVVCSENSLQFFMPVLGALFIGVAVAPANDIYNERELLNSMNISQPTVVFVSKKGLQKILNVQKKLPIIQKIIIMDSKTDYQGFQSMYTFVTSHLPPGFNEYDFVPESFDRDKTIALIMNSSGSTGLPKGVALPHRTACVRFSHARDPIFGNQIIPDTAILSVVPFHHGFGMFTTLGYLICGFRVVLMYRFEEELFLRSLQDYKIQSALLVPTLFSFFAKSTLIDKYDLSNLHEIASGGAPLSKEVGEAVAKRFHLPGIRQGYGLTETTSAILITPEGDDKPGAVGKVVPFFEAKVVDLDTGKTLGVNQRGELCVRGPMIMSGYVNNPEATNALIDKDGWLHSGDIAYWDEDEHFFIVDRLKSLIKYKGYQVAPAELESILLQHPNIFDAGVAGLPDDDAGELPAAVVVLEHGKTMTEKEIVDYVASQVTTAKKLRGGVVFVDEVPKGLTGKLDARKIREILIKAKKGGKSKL
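Biochemical qHTS of compounds, final roughly 60 µM downward over six points, against 10 nM purified firefly luciferase using Km concentrations of substrates (10 uM D-luciferin, 10 uM ATP) in Tris acetate pH 7.5 buffer; luminescence output.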
Rab9 promoter act – qHTS Assay for Rab9 Promoter Activators; Potency, µM (series often up to 9.22 µM), inactives show top-dose activation, negative = inhibition, most hits filed as activators; hit rate 2.8% among 320,000; Huh7 Rab9 promoter-luciferase reporter, luminescence, 24 h; also: % of control where 0% means no effect; nearly all actives have a fitted effect of over 60% in size
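Luciferase signal after 10 min detection reagent at ambient indicates Rab9 promoter upregulation; stably transfected Huh7 cells were treated 24 h with compound in DMSO at 37 °C, 5% CO2.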
NPC1 promoter act – qHTS Assay for NPC1 Promoter Activators; Huh7 NPC1 promoter luciferase reporter, 24 h; Potency, µM (doses to about 9.22 µM), for inactives: at the highest dose activation, hits mostly activators; hit rate 2.4% among 320,000; AID 485313, 2010; also: % of control where 0% means no effect; nearly all actives have a fitted effect of over 60% in size
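Huh7 cells stably carrying NPC1 promoter–luciferase, plated in Opti-MEM with 10% FBS for 2 h, were exposed to compound in DMSO for 24 h at 37 °C; luciferase reagent was added for 10 min and luminescence read.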
* hit, by the source's call; [ ] = another dose, or the depositor's remark. Calls follow the shape of the dose curve; as a rule, active = well fitted curve in the direction sought with a large enough effect; inconclusive = small, poorly fitted or top-dose-only effect, or another doubt; inactive = no such curve, though single readings can be large; an effect the other way counts as inactive or inconclusive. Potency is read from the fitted curve at half-maximal effect.

Screening Cc1ccc(-n2ncc(C(=O)NC3CC3)c2C2CCN(C(=O)OC(C)(C)C)CC2)cc1 returned ELG1 genotox 1%, FLuc counter 5%, Rab9 promoter act -6% and NPC1 promoter act 2%.
For c1coc(-c2nc(-c3ccco3)c(-c3ccco3)nc2-c2ccco2)c1 the results were ELG1 genotox 2%, SMN2 splice enh -8%, FLuc counter -8%, Rab9 promoter act 0% and NPC1 promoter act -2%.
For CC1(C)CC(=O)C2=C(C1)N=C1SCCC(=O)N1C2c1cccc([N+](=O)[O-])c1 (stereo not drawn) the results were ELG1 genotox -4%, SMN2 splice enh 6%, FLuc counter -1%, Rab9 promoter act -1% and NPC1 promoter act 1%.
For c1ccc(-c2csc(Nc3ncccn3)n2)cc1 the results were ELG1 genotox 1.3µM*, SMN2 splice enh 2.5µM*, FLuc counter 0.6µM*, Rab9 promoter act 0.35µM* and NPC1 promoter act 0.63µM*.
`O=S(=O)(Nc1cccc2ncccc12)c1cccs1` gave ELG1 genotox -60%, SMN2 splice enh -1%, FLuc counter -12%, Rab9 promoter act -11% and NPC1 promoter act -20%.
COC(=O)c1cc(-c2cccc(OC)c2)on1 was read as ELG1 genotox 2%, SMN2 splice enh -11%, FLuc counter 12µM*, Rab9 promoter act -3% and NPC1 promoter act -2%.
`CC(C)(C)C(=O)OCc1cn(-c2ccc(Cl)cc2)nn1` gave ELG1 genotox inconclusive, SMN2 splice enh 0%, FLuc counter 15µM*, Rab9 promoter act 11% and NPC1 promoter act inconclusive.
Cc1ccc2c(c1)/C(=N/OC(=O)c1ccc(F)cc1)CCS2 was read as ELG1 genotox -3%, SMN2 splice enh 6%, FLuc counter 6µM*, Rab9 promoter act 2% and NPC1 promoter act -2%.
`CCOC(=O)c1ncn2c1[C@@H]1CCNC1C(=O)c1cc(OC)ccc1-2` (stereo partly drawn) gave ELG1 genotox 14%, FLuc counter 3%, Rab9 promoter act -1% and NPC1 promoter act 1%.
`COc1ccccc1N1CCN(C2CCCN(C(=O)Cn3cccn3)C2)CC1` (stereo not drawn) gave ELG1 genotox -4%, FLuc counter -1%, Rab9 promoter act 15% and NPC1 promoter act 3%.
Screening Cc1ccc2nc(-c3ccc(NC(=O)COc4c(C)ccc(C)c4C)cc3)sc2c1 returned SMN2 splice enh inconclusive and FLuc counter 19µM*.
For O=S(=O)(c1ccccc1)N1CCC(c2ccncc2)CC1 the results were FLuc counter 4%.
`Cc1nc2cc(NC(=O)NCc3ccco3)ccc2n1C` gave ELG1 genotox 15µM*, SMN2 splice enh inconclusive, FLuc counter inconclusive, Rab9 promoter act inconclusive and NPC1 promoter act 27%.
`Cc1cc(/C=C\c2ccccc2)nc2ccccc12` gave ELG1 genotox inconclusive, FLuc counter 1.5µM*, Rab9 promoter act inconclusive and NPC1 promoter act 23%.
`O=C(COc1ccc(S(=O)(=O)NCc2ccccc2)cc1Cl)NCc1ccncc1` gave ELG1 genotox -3%, FLuc counter -2%, Rab9 promoter act inconclusive and NPC1 promoter act -1%.
`N#C/C(=C\c1ccc(-c2ccc(C(=O)O)cc2)o1)C(=O)Nc1ccc(F)cc1` gave ELG1 genotox 2%, FLuc counter 2.4µM*, Rab9 promoter act inconclusive and NPC1 promoter act inconclusive.
`COc1ccc(C(=O)OCCc2ccc(O)cc2)cc1` gave ELG1 genotox 13µM*, SMN2 splice enh inconclusive, FLuc counter 6.7µM*, Rab9 promoter act inconclusive and NPC1 promoter act inconclusive.
Screening O=C1CN(C(=O)c2ccc(S(=O)(=O)N3CCCC3)cc2)C(c2ccccc2)c2cc(Cl)ccc2N1 (stereo not drawn) returned SMN2 splice enh 8% and FLuc counter 0%.
`Cc1ccc(CN2COc3c(Cl)cc4c(-c5ccccc5)cc(=O)oc4c3C2)cc1` gave SMN2 splice enh 2% and FLuc counter -3%.
For O=C(CCS(=O)(=O)c1ccccc1)NC1CCCCC1 the results were ELG1 genotox 15µM*, FLuc counter 17µM*, Rab9 promoter act inconclusive and NPC1 promoter act 25%.
Screening COC(=O)c1cccc(NC(=O)NC23CC4CC(CC(C4)C2)C3)c1 returned ELG1 genotox inconclusive, SMN2 splice enh 11%, FLuc counter 9.5µM*, Rab9 promoter act 24% and NPC1 promoter act 21%.
For Cc1cc2c(=O)[nH]c(N)nc2nc1C the results were SMN2 splice enh -2%[9.22 µM].
Screening COc1cccc(NC(=O)C2CCN(C(=O)[C@@H]3Cc4ccccc4CN3)CC2)c1 returned ELG1 genotox 4%, FLuc counter -10%, Rab9 promoter act 5% and NPC1 promoter act -13%.
Screening Cc1ccccc1-c1noc(CSc2nnc(Cc3ccccc3)n2-c2ccc(F)cc2)n1 returned SMN2 splice enh -2% and FLuc counter -14%.
Screening CC1SCC(NC(=O)c2ccccc2Cl)CS1 (stereo not drawn) returned ELG1 genotox inconclusive, FLuc counter 17µM*, Rab9 promoter act 4.5µM* and NPC1 promoter act inconclusive.
Cc1ccc(CSc2ccc(-c3cccs3)nn2)cc1 was read as ELG1 genotox 23µM*, SMN2 splice enh 14µM*, FLuc counter 2.1µM*, Rab9 promoter act 2.8µM* and NPC1 promoter act 4.5µM*.
`COc1ccccc1Nc1nc(-c2cccc(N3C(=O)c4ccccc4C3=O)c2)cs1` gave ELG1 genotox 1%, SMN2 splice enh 6%, FLuc counter 6.7µM*, Rab9 promoter act -4% and NPC1 promoter act -1%.
COCCOC(=O)c1c(-c2ccccc2)c(-c2ccccc2)nn(C)c1=O was read as SMN2 splice enh -11% and FLuc counter -2%.
Screening Cc1csc2nc(-c3cccc(NC(=O)c4cccc(F)c4)c3)cn12 returned FLuc counter 9.5µM*.
`CCCCC/C=C\C/C=C\C/C=C\CCCCCCC(=O)NCCc1ccc(O)c(O)c1` gave SMN2 splice enh 2%.
For COc1ccc(-c2csc(-c3cccnc3)n2)cc1C the results were ELG1 genotox inconclusive, FLuc counter 7.6µM*, Rab9 promoter act 2.8µM* and NPC1 promoter act inconclusive.
